From PubChem BioAssay (NCI)
This is part of a sample that, as a whole, favours compounds with a hit. Of some 79,000 tested, about 15% had one in any assay. Activity calls are given as the source filed them. Cut-off read from the data, not from the text of the source: active = growth inhibition above about 70%; inactive = the rest.

Tests used:
[1] = NCI Yeast Anticancer Drug Screen. Data for the rad52 strain (AID 147);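 note: 0% = growth of vehicle-treated control cultures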; conditions: S. cerevisiae rad52 mutant growth inhibition, hits give high values
How it was run: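 The repair-mutant yeast strain was incubated with compounds, then growth was read and inhibition derived relative to vehicle.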

[2] = NCI Yeast Anticancer Drug Screen. Data for the wt1 strain (AID 149);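 note: 0% = growth of vehicle-treated wt1 cultures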; conditions: S. cerevisiae wt1 strain (SPY 50644) growth inhibition, hits give high values
How it was run: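 Readout: yeast growth inhibition, normalised to vehicle controls, in the wt1 strain exposed to test compounds.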

[3] = NCI Yeast Anticancer Drug Screen. Data for the rad50EPP+ strain (AID 151);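 note: 0% = growth of vehicle-treated control cultures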; conditions: S. cerevisiae rad50 mutant strain, hits give high values
How it was run: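 Vehicle-normalised growth inhibition; rad50EPP+ yeast strain, altered in DNA damage repair, compound-treated.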

[4] = NCI Yeast Anticancer Drug Screen. Data for the rad50 strain (AID 155);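 note: 0% = growth of vehicle-only cultures of the same strain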; conditions: S. cerevisiae rad50 strain growth inhibition, hits give high values
How it was run: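 Compounds were tested on a yeast strain with an engineered DNA damage repair alteration; the reported value is growth inhibition normalised to vehicle treatment.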

[5] = NCI Yeast Anticancer Drug Screen. Data for the mec2-1 strain (AID 157); conditions: S. cerevisiae mec2-1 strain, hits give high values
How it was run: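 Mutant yeast (mec2-1) grown with compound; growth inhibition relative to vehicle control reported.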

[6] = NCI Yeast Anticancer Drug Screen. Data for the rad14 strain (AID 159);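 note: 0% = growth of vehicle-treated control cultures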; conditions: S. cerevisiae rad14 strain growth inhibition, hits give high values
How it was run: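 Compound-treated yeast with a defined DNA-repair lesion; growth inhibition normalised to vehicle-treated cultures.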

[7] = NCI Yeast Anticancer Drug Screen. Data for the sgs1 mgt1 strain (AID 161);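 note: 0% = growth of cultures given vehicle only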; conditions: S. cerevisiae sgs1 mgt1 strain, hits give high values
How it was run: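 Yeast cells carrying a defined DNA-repair defect were exposed to test compounds. Growth inhibition was measured relative to vehicle-treated controls.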

[8] = NCI Yeast Anticancer Drug Screen. Data for the cln2 rad14 strain (AID 165);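 note: 0% = growth equal to vehicle treated cultures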; conditions: S. cerevisiae cln2 rad14 strain, hits give high values
How it was run: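 Readout is yeast growth inhibition versus vehicle-treated controls, using a strain with cln2 and rad14 alterations exposed to compound.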

[9] = NCI Yeast Anticancer Drug Screen. Data for the bub3 strain (AID 167); conditions: S. cerevisiae bub3 mutant strain, hits give high values
How it was run: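 Growth of a checkpoint-deficient yeast mutant is measured after compound exposure. Values represent inhibition relative to vehicle.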

[10] = NCI Yeast Anticancer Drug Screen. Data for the wt2 strain (AID 169);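 note: 0% = growth of vehicle-treated yeast cultures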; conditions: S. cerevisiae wt2 strain growth inhibition, hits give high values
How it was run: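 Against vehicle-treated controls, the growth of yeast exposed to each compound was compared, and the inhibition was recorded.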

[11] = NCI Yeast Anticancer Drug Screen. Data for the mlh1 strain (AID 171);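 note: 0% = growth of vehicle-treated control cultures of the same strain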; conditions: S. cerevisiae mlh1 strain growth inhibition, hits give high values
How it was run: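 Measured: yeast growth. Reference: vehicle-treated controls. Organism: strain with a defined alteration affecting DNA damage repair or cell cycle control, treated with compound.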

[12] = NCI Yeast Anticancer Drug Screen. Data for the sgs1 strain (AID 173);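 note: 0% = growth of vehicle-only control cultures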; conditions: S. cerevisiae sgs1 mutant, hits give high values
How it was run: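 Each compound was added to cultures of the altered yeast strain. Growth was recorded, and inhibition was derived by comparison with vehicle controls.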

[13] = NCI Yeast Anticancer Drug Screen. Data for the mlh1 rad18 strain (AID 175); conditions: S. cerevisiae mlh1 rad18 strain growth inhibition, hits give high values
How it was run: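 Genetically defined yeast (DNA repair-deficient) exposed to compounds; growth inhibition determined relative to vehicle.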

[14] = NCI Yeast Anticancer Drug Screen. Data for the rad18 strain (AID 177); conditions: S. cerevisiae rad18 mutant growth inhibition, hits give high values
How it was run: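 Vehicle-treated cultures served as the baseline for scoring compound-induced growth inhibition in DNA-repair-mutant yeast.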

[15] = at 5.0 µM (retest, dose inferred, filed as 0.5)
[16] = at 50.0 µM (retest, dose inferred, filed as 5.0)

Measured: growth inhibition

CC(=O)OCC1OC(O[C@H]2C=C[C@@H](C(=O)OCc3ccccc3)n3c(=O)n(-c4ccccc4)c(=O)n32)C(OC(C)=O)C(OC(C)=O)C1OC(C)=O (stereo partly drawn)
active: [1]; at 100.0 µM 77% | [4]; [16] 72% | [5]; [16] 71% | [7]; [16] 78% | [7]; at 50.0 µM 71% | [9]; [16] 80% | [9]; at 50.0 µM 75.1% | [9]; at 100.0 µM 76% | [10]; at 33.0 µM 98% | [10]; at 100.0 µM 97% | [11]; at 100.0 µM 70% | [12]; at 100.0 µM 77% | [13]; [15] 70% | [13]; [16] 93% | [14]; at 100.0 µM 76%
inactive: [1]; at 1.2 µM 22% | [1]; at 3.7 µM 24% | [1]; at 11.0 µM 14% | [1]; at 33.0 µM 63% | [2]; at 1.2 µM -11% | [2]; at 3.7 µM 2% | [2]; at 11.0 µM -3% | [2]; at 33.0 µM 21% | [2]; at 100.0 µM 29% | [3]; at 1.2 µM -9% | [3]; at 3.7 µM 3% | [3]; at 11.0 µM 2% | [3]; at 33.0 µM 16% | [3]; at 100.0 µM 18% | [4]; at 1.2 µM -14% | [4]; at 3.7 µM 10% | [4]; [15] 39% | [4]; at 11.0 µM 0% | [4]; at 33.0 µM 50% | [4]; at 50.0 µM 59% | [4]; at 100.0 µM 67% | [5]; at 1.2 µM 2% | [5]; at 3.7 µM 9% | [5]; [15] 23% | [5]; at 11.0 µM -8% | [5]; at 33.0 µM 36% | [5]; at 50.0 µM 57% | [5]; at 100.0 µM 59% | [6]; at 1.2 µM -15% | [6]; at 3.7 µM 8% | [6]; at 11.0 µM -8% | [6]; at 33.0 µM 8% | [6]; at 100.0 µM 20% | [7]; [15] 29% | [8]; [15] 13% | [8]; [16] 33% | [8]; at 50.0 µM 53.6% | [9]; at 1.2 µM -30% | [9]; at 3.7 µM -18% | [9]; [15] 28% | [9]; at 11.0 µM -27% | [9]; at 33.0 µM 24% | [10]; at 1.2 µM -36% | [10]; at 3.7 µM -18% | [10]; at 11.0 µM 19% | [11]; at 1.2 µM -17% | [11]; at 3.7 µM -2% | [11]; at 11.0 µM -23% | [11]; at 33.0 µM 39% | [12]; at 1.2 µM -9% | [12]; at 3.7 µM -15% | [12]; at 11.0 µM -8% | [12]; at 33.0 µM 50% | [13]; at 50.0 µM 28.9% | [14]; at 1.2 µM -6% | [14]; at 3.7 µM 3% | [14]; at 11.0 µM 7% | [14]; at 33.0 µM 59%
